TbREL1 inh = TbREL1 RNA ligase inhibitors, primary screen, biochemical, FRET fluorescence; RNA-editing ligase 1, mitochondrial (Trypanosoma brucei brucei), P86926; TbREL1 RNA ligation; inhibition, % at 9.66 µM; actives 0.49% (n = 89,000); AID 1117264, 2014;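 active = inhibition above the mean inhibition across all screened compounds plus 3 SD, cut at about 11% in these data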;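 note: 0% = plate median of test wells and 100% = NSC42067 control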
Target sequence (P86926 whole entry, looked up): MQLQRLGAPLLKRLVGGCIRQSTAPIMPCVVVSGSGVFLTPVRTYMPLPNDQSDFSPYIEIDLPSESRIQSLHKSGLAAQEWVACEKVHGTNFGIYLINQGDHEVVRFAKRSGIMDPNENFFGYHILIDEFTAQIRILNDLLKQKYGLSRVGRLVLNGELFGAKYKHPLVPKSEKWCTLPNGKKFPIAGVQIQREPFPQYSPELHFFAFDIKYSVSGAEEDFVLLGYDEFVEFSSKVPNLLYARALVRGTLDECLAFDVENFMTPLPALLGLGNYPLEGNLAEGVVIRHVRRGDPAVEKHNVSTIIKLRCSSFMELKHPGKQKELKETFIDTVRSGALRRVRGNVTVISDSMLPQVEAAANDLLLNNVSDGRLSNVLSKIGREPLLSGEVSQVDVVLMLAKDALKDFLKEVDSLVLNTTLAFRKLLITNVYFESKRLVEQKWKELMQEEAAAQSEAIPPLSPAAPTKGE
TbREL1 conf = TbREL1 RNA ligase inhibitors, confirmation, biochemical, FRET fluorescence, triplicate. actives 37% (n = 390). inhibition, % at 9.66 µM. TbREL1 RNA ligation. AID 1117282, 2014. shares compounds with TbREL1 inh;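 active = mean inhibition across replicates above a set limit taken from the earlier primary screen, cut at about 11% in these data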;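 note: 0% = REL1 with substrate and DMSO and 100% = REL1 plus control inhibitor NSC42067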
* = called active by the depositor. The entries come from a sample that favours hits as a whole.

SMILES	TbREL1 inh	others
O=C(Cn1c(-c2cncs2)nc2ccccc21)N1CCOCC1	0
O=C1CC(N2CCN(S(=O)(=O)c3ccccc3F)CC2)C(=O)N1c1ccccc1F (configuration not stated)	11*	TbREL1 conf=-3
COC(=O)[C@]12C[C@H](CC(=O)NCC34CC5CC(CC(C5)C3)C4)C(=O)N(Cc3ccc(Cl)cc3Cl)C1=C[C@H](C(C)C)O[C@@H]2C1CC1	-5
Cc1onc(-c2ccccc2Cl)c1C(=O)N1CCCCC1	-6
COc1ccccc1CNC(=O)CCC(=O)Nc1nnc(C(C)C)s1	-2
O=C(c1ccccc1OCc1ccccc1)N(Cc1ccccn1)CC1CCCO1 (configuration not stated)	-2
Nc1ccc(Oc2ccc3c(c2)OCO3)cc1	-3
COC(=O)C1=C(C(=O)OC)[C@@]2([C@H](Cc3ccc(C)cc3)Nc3ccccc3)C=C[C@@H]1O2	-4
CCC(NC(=O)CN1CCN(c2cccc(OC)c2)CC1)c1ccccc1 (configuration not stated)	-4
O=C(N/N=C\c1ccccn1)c1cccc(C(=O)N/N=C\c2ccccn2)n1	-7
CC(=O)N[C@@H](C)CCc1ccc(Oc2ccc(OC(C)C)nc2)cc1	-6
C[C@H]1[C@@H](NCc2cccs2)CC[C@@]23CCCN2C(=O)CCC[C@@H]13	-4
COc1ccccc1-c1ccc2c(c1)C(C)(Cc1cc(Cl)ccc1C(F)(F)F)C(=O)N2 (configuration not stated)	17*	TbREL1 conf=7
CCCCc1ccc2nc(NC(=O)c3ccco3)sc2c1	0
Cc1ccc(-n2c(SCc3cccc(F)c3)nc3sc4c(c3c2=O)CCCC4)cc1	-2
C[C@H]1[C@@H](NC(=O)c2cccc(C(F)(F)F)c2)CC[C@@]23CCCN2C(=O)CCC[C@@H]13	-3
CCOC(=O)[C@@]12CCCC=C1N(CCc1ccc(Cl)cc1)C(=O)[C@H]2CC(=O)N1CCN(C(=O)c2ccco2)CC1	0
COc1ccc(N2CCN(CCCNC(=O)Cn3c(=O)c4cccn4c4cccnc43)CC2)c(OC)c1	-7
CCC(=O)Nc1ccc2c(c1)C(=O)c1ccccc1C2=O	14*	TbREL1 conf=2
O[C@@H](Cc1ccccc1)[C@@H](/C=C/c1ccccc1)NCCc1ccccc1	11*	TbREL1 conf=10
O=S(=O)(c1cccs1)N1CCN(c2ccccc2)CC1	16*	TbREL1 conf=3
O=C(CNS(=O)(=O)c1cccs1)N1CCN(c2ncccn2)CC1	4
O=[N+]([O-])c1ccc(CN2CCOCCOCCN(Cc3ccc([N+](=O)[O-])cc3Cl)CCOCC2)c(Cl)c1	-1
CCCN(CC1CC1)C(=O)CNc1nnnn1-c1ccccc1	0
CCOC(=O)[C@@]12CCC3=C1N(CCC3)C(=O)[C@H](CC(=O)NCCC(C)C)C2	3
SMILES	TbREL1 inh	others
Fc1ccccc1OCCCN1CCOCC1	11
Cc1ccc(-n2c3c(c(O)c(-c4ccccc4)c2=O)C(=O)CC(C)(C)C3)cc1	-1
CN(C)CCCN(C(=O)c1ccc(C(=O)c2ccccc2)cc1)c1nc2cc3c(cc2s1)OCCO3	12*	TbREL1 conf=8
N#Cc1ccc(C(=O)Oc2coc(CSc3ncccn3)cc2=O)cc1	1
CCn1c2ccccc2c2cc(NC(=O)COC(=O)c3ccc(F)cc3Cl)ccc21	0
CCCCN1C[C@@H]2CSCCS(=O)(=O)N2C1=O	7
O=C(c1ccccc1-c1nc(-c2ccccc2)no1)N1CCOCC1	-1
COC(=O)C1=C(C)N(Cc2ccc(C(F)(F)F)cc2)C(=NCc2ccccc2C(F)(F)F)NC1c1cccc(Cl)c1 (configuration not stated)	16*	TbREL1 conf=20*
C=CCNc1nc(NCc2cccc(OC)c2)c2sc(-c3ccccc3)cc2n1	2
CCCCCCCCN1C(=O)[C@@H](CC(=O)NCC23CC4CC(CC(C4)C2)C3)C[C@@]2(C(=O)OC)C1=C[C@H](C(C)C)O[C@@H]2C1CC1	5
CCCCCCCCN1C(=O)[C@@H](CC(=O)NCCc2ccccc2OC)C[C@@]2(C(=O)OC)C1=C[C@H](C(C)C)O[C@@H]2C1CC1	4
CN(Cc1ccccc1F)C(=O)C1C2C=CC3(CN(Cc4ccccc4)C(=O)C13)O2 (configuration not stated)	-1
N#Cc1c(SCC(=O)Nc2nccs2)sc2c(O)cc(=O)[nH]c12	38*	TbREL1 conf=23*
COc1ccccc1CCC(=O)OCC(=O)NC1CC1	34*	TbREL1 conf=5
CCOc1ccc(-n2c(SCC(=O)Nc3ccc4c(c3)c3ccccc3n4CC)nnc2-c2cccnc2)cc1	-2
Cc1c(NC(=O)CN2CCN(c3ccccc3)CC2)c(=O)n(-c2ccccc2)n1C	3
Cc1ccc(N2C(=O)/C(=C\c3ccco3)SC2=S)cc1	2
COc1cccc(N2CCN(CC(=O)NCc3ccc(F)cc3)CC2)c1	-4
O=c1c(O[C@H]2O[C@@H](CO)[C@H](O)[C@@H](O)[C@@H]2O)c(-c2ccc(O)cc2)oc2cc(O)cc(O)c12	3
Cc1cccc(NC(=O)CSc2nnc(-c3cccnc3)n2Cc2ccco2)c1C	-3
COc1ccc(-c2cc(-c3nnc4sc(-c5cccs5)nn34)[nH]n2)cc1	4
Cc1cccc(C)c1NC(=O)[C@@H]1CC(=O)O[C@@H]1c1ccccc1	5
CC(=O)Nc1ccccc1NC(=O)COc1cccc2ccccc12	0
O=C(NCCCO)c1ccc2nc(-c3ccco3)c(-c3ccco3)nc2c1	11*	TbREL1 conf=19*
O=C(COC(=O)Cc1ccc(Br)cc1)NC1CC1	-1
SMILES	TbREL1 inh	others
Cc1ccccc1NC(=O)CN1C(=O)CCSc2ccccc21	-2
O=Cc1ccc(-c2ccc(C(=O)O)cc2)o1	8
O=C(O)CCCNC(=O)Cc1ccccc1	17*	TbREL1 conf=0
COCCCNC(=O)CSc1nnc(-c2ccncc2)n1-c1ccc(OC)cc1	1
COC(=O)C1=C(C)N(Cc2cccc(C(F)(F)F)c2)C(=NCc2cc(OC)c(OC)c(OC)c2)NC1c1ccccc1C(F)(F)F (configuration not stated)	14*	TbREL1 conf=19*
Cc1ccc(OCCOCCN2CCN(C)CC2)c(C(C)(C)C)c1	-1
CCS(=O)(=O)Nc1ccc2c(c1)C(=O)N(C)[C@@H]1CC[C@H](CC(=O)N3CCCCC3)O[C@H]1CO2	3
Cc1ccc(C[n+]2cc(-c3ccc(Cl)cc3)n3c2CCC3)cc1	8
O=C(CSc1nnc(-c2ccccc2)n1-c1ccc(Cl)cc1)Nc1cccc2ccccc12	1
C#CCOCCOCCOCCNc1nc(N2CCOCC2)nc(N2CCN(C(=O)[C@H](CCC(=O)O)n3cc(C(N)CC(C)C)nn3)CC2)n1 (some centres not stated)	7
Cc1c(NC(=O)CN2C(=O)c3ccc([N+](=O)[O-])cc3C2=O)c(=O)n(-c2ccccc2)n1C	-2
CN(C)CCCN(C(=O)CCS(=O)(=O)c1ccccc1)c1nc2cc3c(cc2s1)OCO3	10
O=C(CN(CCc1ccccc1)S(=O)(=O)c1cccs1)N1CCOCC1	4
O=C1CCCCC1Nc1ccc([N+](=O)[O-])cc1 (configuration not stated)	18*	TbREL1 conf=2
CC(=O)Nc1sc2c(c1-c1nc(-c3ccccc3)cs1)CCN(C(C)C)C2	8
CCCCCCCN1C=CC(=O)CC1	-4

Screening data deposited in PubChem by The Scripps Research Institute Molecular Screening Center.
